Assay results from PubChem BioAssay.
Activity calls are given as the source filed them.

Experiments:
[1] = E. coli DRC41 culture turbidity changes, primary screen, E. coli filamentation inducer project, strain DRC41, OD650, 48 h (AID 1152);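 note: E. coli MC1000 strain DRC41 lacking acrAB efflux pump and sulA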; details: E. coli DRC41 (acrAB sulA), higher = more signal, called active from +8 up or from −8 down
[2] = small-molecule binders of probe aLefty1, primary screen, biochemical, small-molecule microarray, 635/667 nm fluorescence (AID 1153); details: higher = more signal;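 note: score merges spot fluorescence with signal-to-noise ratio from the scanned slide images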
[3] = PSAC antagonists in infected red cells, primary screen, cell-based, P. falciparum Indochina, OD700, 1 h (AID 1154); details: P. falciparum Indochina infected RBC osmotic lysis, higher = more signal, called active from +8 up or from −8 down
[4] = PSAC antagonists in infected red cells, primary screen, cell-based, P. falciparum Indochina, OD700, 2 h (AID 1155);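 note: lysis reports solute entry through the parasite surface anion channel PSAC; channel blockers reduce lysis of infected cells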; details: P. falciparum Indochina infected erythrocytes, osmotic lysis OD700; higher = more signal, called active from +8 up or from −8 down
[5] = osmotic lysis modulators in infected erythrocytes, primary screen, PSAC antagonist project, cell-based, P. falciparum Indochina, OD700, 3 h (AID 1156); details: higher = more signal, called active from +8 up or from −8 down
[6] = PSAC antagonists in infected red cells, primary screen, cell-based, P. falciparum Indochina, OD700, 18 h (AID 1157); details: P. falciparum Indochina infected erythrocytes, osmotic lysis OD700, 18 h; higher = more signal, called active from +8 up or from −8 down
[7] = modulators of S6 phosphorylation in cells, primary screen, cell-based, A549, cytoblot, luminescence, serum-stimulated (AID 1158); details: A549 phospho-S6 cytoblot, 5 h, higher = more signal;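 note: serum-stimulated A549 lung adenocarcinoma cells; signal is phosphorylated S6 detected by cytoblot immunostaining with HRP secondary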
[8] = target: NADPH oxidase 2 (Homo sapiens) (UniProt P04839); assay: NOX2-dependent H2O2 signal modulators, primary screen, NOX inhibitor project, cell-based, HEK293-NOX2, PMA-stimulated, Amplex Red fluorescence (AID 1159); details: 45 min, higher = more signal, called active from +8 up or from −8 down; note: test concentration not given here
[9] = target: NADPH oxidase 4 (Homo sapiens) (UniProt Q9NPH5); assay: NOX4-dependent H2O2 signal modulators, primary screen, NOX inhibitor project, cell-based, HEK293-NOX4, tetracycline-induced, Amplex Red fluorescence (AID 1160); details: 45 min, higher = more signal, called active from +8 up or from −8 down
[10] = target: NADPH oxidase 5 (Homo sapiens) (UniProt Q96PH1); assay: NOX5-dependent H2O2 signal modulators, primary screen, NOX inhibitor project, cell-based, HEK293-NOX5, Amplex Red fluorescence (AID 1161); details: HEK293-NOX5, ionomycin, 45 min, higher = more signal
[11] = A549 cell viability effects, profiling panel, calcein-AM fluorescence, 48 h, basal (AID 1162); details: higher = more signal; note: test concentration not given here
[12] = adipocyte viability effects, profiling panel, cell-based, 3T3-L1 adipocytes, calcein-AM fluorescence, 48 h, basal (AID 1163); details: 3T3-L1 adipocytes viability, higher = more signal; note: test concentration not given here
[13] = HepG2 cell viability effects, profiling panel, calcein-AM fluorescence, 48 h, basal (AID 1164); details: higher = more signal; note: test concentration not given here
[14] = MM1S cell viability effects, profiling panel, calcein-AM fluorescence, 48 h, basal (AID 1165); details: higher = more signal;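 note: viability of MM1S multiple myeloma cells under basal unstimulated conditions; test concentration not given here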
[15] = basal RPMI8226 viability, no added stimulus, profiling panel, cell-based, calcein-AM fluorescence, 48 h, PK04 Diversity Set (AID 1166); details: RPMI8226 myeloma viability, higher = more signal;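 note: cells grown under basal conditions without added stimulus; test concentration not given here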
[16] = basal HepG2 mitochondrial membrane potential changes, profiling panel, cell-based, JC-1 fluorescence, 24 h, 100 nL compound (AID 1167); details: higher = more signal; note: test concentration not given here
[17] = basal 3T3-L1 adipocyte mitochondrial potential changes, profiling panel, cell-based, JC-1 fluorescence, 3T3-L1 adipocytes, 24 h, 100 nL compound (AID 1168); details: JC-1 mitochondrial fluorescence, higher = more signal, called active from +8 up or from −8 down; note: test concentration not given here
[18] = basal RPMI8226 mitochondrial membrane potential changes, profiling panel, cell-based, JC-1 fluorescence, 24 h, 100 nL compound (AID 1169); details: RPMI8226 myeloma, JC-1 mitochondrial potential fluorescence, higher = more signal; note: test concentration not given here
[19] = basal MM1S mitochondrial membrane potential changes, profiling panel, cell-based, JC-1 fluorescence, 24 h, 100 nL compound (AID 1170); details: higher = more signal; note: test concentration not given here
[20] = A549 lung cancer cell viability effects, profiling panel, resazurin fluorescence, 24 h, PK04 Diversity Set (AID 1171); details: higher = more signal, called active from +8 up or from −8 down; note: test concentration not given here

NADPH oxidase 4 (Homo sapiens), sequence (Q9NPH5 whole entry, looked up): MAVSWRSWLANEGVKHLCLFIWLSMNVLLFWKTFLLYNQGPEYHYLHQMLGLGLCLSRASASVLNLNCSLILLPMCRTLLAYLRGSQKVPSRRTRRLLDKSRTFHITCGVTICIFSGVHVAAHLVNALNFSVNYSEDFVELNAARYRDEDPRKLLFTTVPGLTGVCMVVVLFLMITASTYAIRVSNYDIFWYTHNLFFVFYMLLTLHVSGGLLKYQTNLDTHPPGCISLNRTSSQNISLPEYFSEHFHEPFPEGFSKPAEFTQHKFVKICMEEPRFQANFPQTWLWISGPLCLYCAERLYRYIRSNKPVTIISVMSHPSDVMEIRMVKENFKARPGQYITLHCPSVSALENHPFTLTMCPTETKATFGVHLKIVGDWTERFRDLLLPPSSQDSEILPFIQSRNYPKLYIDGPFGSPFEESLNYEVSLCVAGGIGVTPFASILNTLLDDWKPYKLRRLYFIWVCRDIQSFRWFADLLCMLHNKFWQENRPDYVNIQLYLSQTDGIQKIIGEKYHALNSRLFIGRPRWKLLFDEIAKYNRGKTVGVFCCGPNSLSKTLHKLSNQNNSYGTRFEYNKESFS
NADPH oxidase 5 (Homo sapiens), sequence (Q96PH1 whole entry, looked up): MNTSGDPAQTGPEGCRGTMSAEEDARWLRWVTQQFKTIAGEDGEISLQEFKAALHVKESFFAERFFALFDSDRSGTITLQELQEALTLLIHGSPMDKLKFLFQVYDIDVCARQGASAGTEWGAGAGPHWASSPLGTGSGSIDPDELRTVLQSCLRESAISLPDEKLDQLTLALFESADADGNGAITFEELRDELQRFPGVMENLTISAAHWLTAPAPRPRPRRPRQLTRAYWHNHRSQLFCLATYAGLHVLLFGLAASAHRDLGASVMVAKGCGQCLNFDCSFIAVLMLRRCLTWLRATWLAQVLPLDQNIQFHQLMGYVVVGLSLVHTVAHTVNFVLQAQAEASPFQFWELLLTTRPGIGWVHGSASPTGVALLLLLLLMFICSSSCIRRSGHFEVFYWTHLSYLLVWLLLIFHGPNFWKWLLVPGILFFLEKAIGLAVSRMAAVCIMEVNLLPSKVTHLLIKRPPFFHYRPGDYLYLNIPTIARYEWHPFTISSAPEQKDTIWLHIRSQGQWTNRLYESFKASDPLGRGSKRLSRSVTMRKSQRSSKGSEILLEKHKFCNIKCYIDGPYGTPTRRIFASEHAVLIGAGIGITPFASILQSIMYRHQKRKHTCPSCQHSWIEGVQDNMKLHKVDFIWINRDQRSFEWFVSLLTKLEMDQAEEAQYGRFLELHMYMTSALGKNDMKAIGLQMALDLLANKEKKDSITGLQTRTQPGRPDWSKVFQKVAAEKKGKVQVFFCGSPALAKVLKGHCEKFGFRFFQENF
NADPH oxidase 2 (Homo sapiens), sequence (P04839 whole entry, looked up): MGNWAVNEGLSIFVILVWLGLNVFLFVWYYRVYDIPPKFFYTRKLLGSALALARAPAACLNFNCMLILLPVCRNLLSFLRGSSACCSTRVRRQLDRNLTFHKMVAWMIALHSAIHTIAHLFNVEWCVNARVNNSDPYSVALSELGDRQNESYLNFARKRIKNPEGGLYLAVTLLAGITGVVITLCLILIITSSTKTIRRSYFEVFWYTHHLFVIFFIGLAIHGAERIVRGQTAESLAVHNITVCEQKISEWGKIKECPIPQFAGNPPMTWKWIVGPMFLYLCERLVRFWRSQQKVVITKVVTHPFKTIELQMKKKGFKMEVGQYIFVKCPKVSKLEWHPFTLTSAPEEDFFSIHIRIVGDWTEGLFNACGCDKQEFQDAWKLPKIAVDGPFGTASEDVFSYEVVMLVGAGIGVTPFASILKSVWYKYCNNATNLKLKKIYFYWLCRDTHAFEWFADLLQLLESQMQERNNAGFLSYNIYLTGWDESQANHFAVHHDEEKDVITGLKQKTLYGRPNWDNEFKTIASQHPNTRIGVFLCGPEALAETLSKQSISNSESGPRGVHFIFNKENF

| SMILES | z-score [1] | composite z-score [2] | z-score [3] | z-score [4] | z-score [5] | z-score [6] | z-score [7] | z-score [8] | z-score [9] | z-score [10] | z-score [11] | z-score [12] | z-score [13] | z-score [14] | z-score [15] | z-score [16] | z-score [17] | z-score [18] | z-score [19] | z-score [20] |
| --- | --- | --- | --- | --- | --- | --- | --- | --- | --- | --- | --- | --- | --- | --- | --- | --- | --- | --- | --- | --- |
| O=C1[C@H]2[C@H]3[C@H](O)[C@H](O)CC(=NOCc4ccccc4)[C@H]3CC[C@H]2C(=O)N1c1cccc(Oc2ccccc2)c1 | 0.0144 (inactive) | -0.0193 | 6.64 (inactive) | 1.42 (inactive) | 0.969 (inactive) | 0.525 (inactive) | -0.219 | -1.86 (inactive) | -1.01 (inactive) | -3.91 | 0.382 | -0.921 | -0.6 | -0.641 | 0.907 | -0.988 | 0.394 (inactive) | 0.341 | -0.721 | 0.188 (inactive) |
| CC(CCC(=O)OC[C@H]1O[C@H](C#Cc2ccccc2)C=C[C@@H]1Oc1ccc(C)cc1)=NOC[C@@H](O)[C@H]1O[C@@H]2OC(C)(C)O[C@@H]2[C@H]1O | 0.715 (inactive) | -0.193 | 14.2 (active) | 1.9 (inactive) | 0.0766 (inactive) | 1.05 (inactive) | 0.078 | -1.55 (inactive) | -0.00198 (inactive) | -1.2 | 0.0105 | -0.0958 | 0.0263 | -0.567 | -1.53 | -0.791 | -0.649 (inactive) | -0.0641 | -1.26 | -0.042 (inactive) |
| COc1ccc(O[C@H]2C=C[C@@H](c3ccccc3)O[C@@H]2COC(=O)CCC(C)=NO[C@H](C)c2cn([C@@H]3COC[C@H]3O)nn2)cc1 | 0.451 (inactive) | -0.0501 | 5.05 (inactive) | 0.0624 (inactive) | 1.63 (inactive) | -0.908 (inactive) | 0.607 | -4.13 (inactive) | -0.691 (inactive) | -4.98 | -1.24 | -0.547 | -1.22 | -0.913 | -1.22 | -1.63 | -1.03 (inactive) | 0.923 | -1.25 | 1.47 (inactive) |
| CCN1C(=O)[C@H]2[C@H]3[C@H](O)[C@H](O)CC(=NO[C@@H]4O[C@H](CO)[C@@H](O)[C@H](O)[C@H]4O)[C@@H]3CC[C@H]2C1=O | 0.0871 (inactive) | -0.183 | 0.568 (inactive) | 0.283 (inactive) | -0.846 (inactive) | -0.0143 (inactive) | 0.345 | 0.0968 (inactive) | 0.303 (inactive) | -0.0261 | 1.05 | 0.462 | 0.484 | -0.944 | 0.0072 | -0.608 | 0.725 (inactive) | 0.14 | -0.385 | -0.859 (inactive) |
| Cc1cc2c(c(=O)o1)[C@H](O)[C@H]1O[C@H]1C2=O | -0.743 (inactive) | -0.237 | -0.228 (inactive) | 0.496 (inactive) | 0.716 (inactive) | 0.0033 (inactive) | -0.573 | 1.67 (inactive) | -1.04 (inactive) | -1.39 | -0.728 | 0.287 | -1.03 | -3.45 | -2.96 | -1.31 | -0.883 (inactive) | 0.433 | -1.12 | -0.506 (inactive) |
| C#CCCCON=C1C[C@@H](O)[C@@H](O)[C@@H]2[C@@H]3C(=O)N(c4cccc(Oc5ccccc5)c4)C(=O)[C@@H]3CC[C@@H]12 | -0.164 (inactive) | -0.0929 | 2.87 (inactive) | 1.29 (inactive) | 1.24 (inactive) | 0.354 (inactive) | -0.512 | -2.13 (inactive) | -0.598 (inactive) | -0.786 | -0.559 | 0.43 | -1.57 | -0.399 | -0.2 | 0.106 | 0.126 (inactive) | -0.56 | 0.835 | -0.248 (inactive) |
| CCOC(=O)CCN1C(=O)[C@H]2[C@H]3[C@H](O)[C@H](O)CC(=NOCc4ccccc4)[C@@H]3CC[C@H]2C1=O | -0.505 (inactive) | -0.094 | 1.61 (inactive) | 0.885 (inactive) | -0.059 (inactive) | 0.429 (inactive) | -0.32 | -0.104 (inactive) | 0.593 (inactive) | 1.14 | 0.16 | 0.112 | -0.149 | -0.104 | 1.16 | -0.761 | -0.522 (inactive) | -0.043 | -0.362 | -0.0452 (inactive) |
| [N-]=[N+]=NCc1ccccc1C[C@]1(C(=O)NCc2ccccc2)N=C(c2ccc(OCCCO)cc2)O[C@H]1c1ccccc1N=[N+]=[N-] | 0.0901 (inactive) | -0.7 | 30.6 (active) | 30.6 (active) | 2.72 (inactive) | 3.32 (inactive) | -0.275 | -0.349 (inactive) | -0.15 (inactive) | -1.66 | -0.71 | 0.0331 | -1.03 | -2.98 | -4.24 | 0.504 | -0.249 (inactive) | -1.17 | -1.5 | -0.883 (inactive) |
